The antibiotic and cytotoxicity screens of Wong et al. (2023)
Out of some 39,000 compounds screened, about 3,300 (8.5%) were called active. For the sample, actives were picked, then their nearest neighbours and some compounds at random.

These molecules were tested on HepG2 (assay: cytotoxicity call (relative viability < 0.9)). Conditions: 10 µM.

| Compound | cytotoxicity call |
| --- | --- |
| O=C(CCCCCCC(=O)Nc1ccc([C@H]2O[C@@H](CSc3ccncc3)C[C@@H](c3ccccc3)O2)cc1)NO | inactive |
| CN(C)CCCN1c2ccccc2Sc2ccc(Cl)cc21.Cl | active |
| C[C@H]1CN([C@@H](C)CO)C(=O)c2cc(C#Cc3ccc(F)cc3)cnc2O[C@H]1CN(C)Cc1ccccn1 | inactive |
| CC(C)(C)[S@](=O)N1Cc2cc(C(=O)NCc3ccncc3)nc(-c3cccc(-c4ccc(C#N)cc4)c3)c2[C@@H]1CCO | inactive |
| CC(C)(N)c1cc(C(=O)N[C@@H]2CCc3ccc(Oc4ccnc5c4CCC(=O)N5)cc3C2)cc(C(F)(F)F)c1 | active |
| COc1ccc(NC(=O)N(C)C[C@@H]2Oc3ccc(NS(C)(=O)=O)cc3C(=O)N([C@H](C)CO)C[C@H]2C)cc1 | inactive |
| CCC[C@H](NC(=O)[C@@H]1[C@H]2CCC[C@H]2CN1C(=O)[C@@H](NC(=O)[C@@H](NC(=O)c1cnccn1)C1CCCCC1)C(C)(C)C)C(=O)C(=O)NC1CC1 | active |
| Nc1ncn(C(=O)c2ccccc2)n1 | inactive |
| CCCC#Cc1cnc2c(c1)C(=O)N([C@@H](C)CO)C[C@@H](C)[C@H](CN(C)C(=O)c1ccc3c(c1)OCO3)O2 | inactive |
| C[C@@H]1CCCCO[C@H](CN(C)C(=O)Nc2ccc(C(F)(F)F)cc2)[C@@H](C)CN([C@@H](C)CO)C(=O)c2cc(NS(=O)(=O)c3cccs3)ccc2O1 | active |
| C[C@@H]1CN([C@H](C)CO)C(=O)c2cc(NC(=O)Nc3ccc(C(F)(F)F)cc3)ccc2O[C@@H]1CN(C)Cc1ccc(C(=O)O)cc1 | inactive |
| Cc1noc(C)c1NC(=O)N(C)C[C@H]1Oc2ccc(NS(C)(=O)=O)cc2CC(=O)N([C@@H](C)CO)C[C@H]1C | inactive |
| CCCN(C)C[C@@H]1OCCCC[C@H](C)Oc2ccc(NC(=O)Nc3ccc(F)cc3)cc2C(=O)N([C@@H](C)CO)C[C@@H]1C | inactive |
| CCn1c(=O)c(-c2cc(NC(=O)Nc3ccccc3)c(F)cc2Br)cc2cnc(NC)cc21 | active |
| C[C@@H]1CN([C@H](C)CO)C(=O)c2cc(NC(=O)Cc3cn(C)c4ccccc34)ccc2O[C@@H]1CN(C)Cc1ccc(Oc2ccccc2)cc1 | inactive |
| C[C@@H]1CN([C@H](C)CO)C(=O)c2cc(C#CC3CCCC3)cnc2O[C@@H]1CN(C)S(=O)(=O)c1cccc(F)c1 | inactive |
| C[C@@H]1CCCCO[C@@H](CN(C)Cc2ccc3c(c2)OCO3)[C@H](C)CN([C@H](C)CO)C(=O)c2cc(NC(=O)NC3CCCCC3)ccc2O1 | inactive |
| C[C@H]1CN([C@@H](C)CO)C(=O)c2cc(NS(=O)(=O)c3ccccc3)ccc2O[C@H]1CN(C)Cc1ccc(Cl)c(Cl)c1 | inactive |
| CCCC(=O)Nc1ccc2c(c1)C(=O)N(C)C[C@@H](OC)[C@H](C)CN(Cc1cc(-c3ccccc3)on1)[C@H](C)CO2 | inactive |
| CCOC(=O)c1c(CN2CCN(c3ccccc3)CC2)n(-c2ccccc2)c2cc(Br)c(OC)cc12 | inactive |
| C[C@@H]1CN([C@@H](C)CO)S(=O)(=O)c2ccc(C#C[C@@H](C)O)cc2O[C@@H]1CN(C)C(=O)Nc1ccccc1 | inactive |

| Compound | cytotoxicity call |
| --- | --- |
| COc1ccc(S(=O)(=O)Nc2ccc3c(c2)C(=O)N([C@@H](C)CO)C[C@H](C)[C@@H](CN(C)C(=O)Nc2ccc4c(c2)OCO4)OCCCC[C@@H](C)O3)cc1 | inactive |
| C[C@@H]1CN([C@@H](C)CN=[N+]=[N-])C(=O)c2cc(NC(=O)Nc3ccccc3)ccc2O[C@@H](C)CCCCO[C@H]1CN(C)S(=O)(=O)c1ccc(F)cc1 | active |
| COc1ccc(C=Cc2cc(O)cc(O[C@@H]3O[C@H](CO)[C@@H](O)[C@H](O)[C@H]3O)c2)cc1 | inactive |
| COc1cc2c(cc1OC)CN(CCc1ccc(-n3nnc(-c4cc(OC)c(OC)cc4NC(=O)c4cc(=O)c5ccccc5o4)n3)cc1)CC2 | inactive |
| OCc1cncnc1 | inactive |
| Cc1cccc2ccccc12 | inactive |
| COc1ccc(CN(C)C[C@H]2OCCCC[C@H](C)Oc3ccc(NC(=O)c4ccccc4)cc3C(=O)N([C@H](C)CO)C[C@H]2C)cc1 | inactive |
| C[C@H](CO)N1C[C@H](C)[C@H](CN(C)C(=O)Nc2ccc(C(F)(F)F)cc2)OCCCC[C@H](C)Oc2ccc(NC(=O)Nc3cccc4ccccc34)cc2C1=O | inactive |
| Cn1c(=O)c(=O)n(C)c2cc(S(=O)(=O)CCC(=O)NCc3ccccc3)ccc21 | inactive |
| C[C@@H]1CCCCO[C@H](CN(C)C(=O)Nc2ccccc2)[C@@H](C)CN([C@H](C)CO)C(=O)c2cc(NC(=O)Nc3cccc4ccccc34)ccc2O1 | inactive |
| CC(C)C(=O)N1CC[C@H]2CN(CC(=O)N(C)C)S(=O)(=O)[C@@H]2CC1 | inactive |
| C[C@H]1CCCCO[C@@H](CN(C)Cc2ccncc2)[C@@H](C)CN([C@@H](C)CO)C(=O)c2cc(NC(=O)Cc3ccccc3)ccc2O1 | inactive |
| C=CC[C@H](CC(=O)N(CCO)Cc1ccccc1)C(=O)N[C@@H](COC(=O)[C@H](CC=C)CC(=O)OC(C)(C)C)Cc1c[nH]c2ccccc12 | inactive |
| C[C@@H]1CCCCO[C@H](CN(C)CC2CCCCC2)[C@@H](C)CN([C@H](C)CO)C(=O)c2cc(NS(=O)(=O)c3ccc(Cl)cc3)ccc2O1 | inactive |
| C[C@@H]1CN([C@@H](C)CO)C(=O)CCCn2nncc2CO[C@@H]1CN(C)C(=O)Nc1ccccc1C(F)(F)F | inactive |
| CC(C)NC(=O)N(C)C[C@@H]1Oc2c(NS(=O)(=O)c3ccc(F)cc3)cccc2C(=O)N([C@H](C)CO)C[C@@H]1C | inactive |
| C[C@H](CO)N1C[C@H](C)[C@@H](CN(C)C(=O)Nc2ccc3c(c2)OCO3)Oc2ccc(NC(=O)CCCN(C)C)cc2C1=O | inactive |
| CC(C)NC(=O)Nc1ccc2c(c1)C(=O)N([C@H](C)CO)C[C@H](C)[C@@H](CN(C)Cc1ccc(C(F)(F)F)cc1)OCCCC[C@H](C)O2 | inactive |
| O=C(C[C@@H]1CC[C@@H]2[C@H](COC[C@@H](O)CN2C(=O)c2ccc(F)cc2)O1)NCCCN1CCOCC1 | inactive |
| COc1ccc(S(=O)(=O)Nc2ccc3c(c2)CC(=O)N([C@H](C)CO)C[C@@H](C)[C@H](CN(C)Cc2ccc(-c4ccccc4)cc2)O3)cc1 | active |
| COc1cccc(NC(=O)N[C@@H]2C=C[C@@H](CC(=O)N3CCOCC3)O[C@@H]2CO)c1 | inactive |

| Compound | cytotoxicity call |
| --- | --- |
| C[C@@H]1CCCCO[C@@H](CN(C)C(=O)Nc2ccc(C(F)(F)F)cc2)[C@H](C)CN([C@H](C)CO)C(=O)c2cc(NS(=O)(=O)c3cccs3)ccc2O1 | active |
| CO[C@@H]1[C@@H](O[C@@H]2O[C@H](C)[C@@H](O[C@H]3C[C@@](C)(O)[C@@H](O)[C@H](C)O3)[C@H](N(C)C)[C@H]2O)[C@@H](CC=O)C[C@@H](C)[C@@H](O[C@H]2CC[C@H](N(C)C)[C@@H](C)O2)/C=C/C=C/CC(C)OC(=O)C[C@H]1OC(C)=O (stereo not given in full) | inactive |
| C[C@H](CO)N1C[C@H](C)[C@H](CN(C)Cc2ccc(Oc3ccccc3)cc2)Oc2ccc(NC(=O)CCCN(C)C)cc2C1=O | active |
| O=C(C[C@@H]1CC[C@H]2[C@@H](COC[C@H](O)CN2C(=O)Nc2ccc(C(F)(F)F)cc2)O1)NCCc1ccncc1 | inactive |
| C[C@@H]1CCCCO[C@@H](CN(C)Cc2ccc(C(F)(F)F)cc2)[C@H](C)CN([C@H](C)CO)C(=O)c2cc(NC(=O)Nc3ccccc3)ccc2O1 | active |
| COc1ccc(S(=O)(=O)N(C)C[C@H]2Oc3ccc(NC(=O)CCN4CCOCC4)cc3C(=O)N([C@@H](C)CO)C[C@@H]2C)cc1 | inactive |
| C[C@H]1CCCCO[C@H](CN(C)Cc2ccc(C(F)(F)F)cc2)[C@@H](C)CN([C@@H](C)CO)C(=O)c2cc(NS(=O)(=O)c3ccc(F)cc3)ccc2O1 | inactive |
| C[C@@H]1CN([C@@H](C)CO)C(=O)c2cc(NS(=O)(=O)c3cn(C)cn3)ccc2O[C@@H]1CN(C)Cc1ccc(C(=O)Nc2ccccc2N)cc1 | inactive |
| C[C@H]1CN([C@@H](C)CO)C(=O)c2ccccc2-c2ccccc2CO[C@H]1CN(C)C(=O)c1cc(Cl)cc(Cl)c1 | inactive |
| O=C(O)CC1CCOCC1 | inactive |
| C[C@H](CO)N1C[C@H](C)[C@H](CN(C)S(=O)(=O)c2ccccc2)Oc2c(NS(=O)(=O)c3cccs3)cccc2C1=O | inactive |
| C[C@@H]1CCCCO[C@@H](CN(C)C)[C@@H](C)CN([C@H](C)CO)C(=O)c2cc(NC(=O)Nc3ccc(C(F)(F)F)cc3)ccc2O1 | active |
| Cc1ccc(S(=O)(=O)Nc2cccc3c2O[C@H](CN(C)Cc2ccc(Oc4ccccc4)cc2)[C@@H](C)CN([C@H](C)CO)C3=O)cc1 | inactive |
| C[C@H]1CN([C@@H](C)CO)C(=O)c2cc(NS(=O)(=O)c3ccccc3)ccc2O[C@H]1CN(C)S(C)(=O)=O | inactive |
| C[C@@H]1CCCCO[C@@H](CN(C)Cc2ccc(C(F)(F)F)cc2)[C@@H](C)CN([C@@H](C)CO)C(=O)c2cc(NS(=O)(=O)c3ccc(Cl)cc3)ccc2O1 | inactive |
| COCCOC(=O)C1=C(C)NC(C)=C(C(=O)OCC=Cc2ccccc2)C1c1cccc([N+](=O)[O-])c1 (stereo not given) | active |
| C[C@@H]1CCCCO[C@@H](CN(C)Cc2ccc(Cl)c(Cl)c2)[C@H](C)CN([C@H](C)CO)C(=O)c2cc(NC(=O)Nc3ccc4c(c3)OCO4)ccc2O1 | inactive |
| Cc1noc(C)c1S(=O)(=O)Nc1ccc2c(c1)C(=O)N([C@@H](C)CO)C[C@@H](C)[C@@H](CN(C)Cc1ccc(C(=O)Nc3ccccc3N)cc1)OCCCC[C@H](C)O2 | inactive |
| Cc1noc(C)c1NC(=O)N(C)C[C@@H]1OCCCC[C@@H](C)Oc2ccc(NC(=O)Nc3ccc(F)cc3)cc2C(=O)N([C@H](C)CO)C[C@@H]1C | inactive |
| C[C@H]1CN([C@@H](C)CO)C(=O)Cc2cc(NC(=O)CCC(F)(F)F)ccc2O[C@H]1CN(C)Cc1ccc(Oc2ccccc2)cc1 | inactive |
| C[C@H]1CN([C@@H](C)CO)S(=O)(=O)c2ccc(-c3cccnc3)cc2O[C@H]1CN(C)C(=O)c1ccc2c(c1)OCO2 | inactive |
